ChEMBL document CHEMBL1961873, “Compounds: GSK PKIS; Assays: Nanosyn kinase panel” (2012)

Key:
[1] = molecular target: High affinity nerve growth factor receptor (Homo sapiens) (UniProt P04629); settings: at 1 µM;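 also: each value is the mean percent inhibition of TRKA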
[2] = molecular target: BDNF/NT-3 growth factors receptor (Homo sapiens) (UniProt Q16620); settings: at 0.1 µM
[3] = molecular target: BDNF/NT-3 growth factors receptor (Homo sapiens) (UniProt Q16620); settings: at 1 µM
[4] = molecular target: NT-3 growth factor receptor (Homo sapiens) (UniProt Q16288); settings: at 0.1 µM
[5] = molecular target: NT-3 growth factor receptor (Homo sapiens) (UniProt Q16288); settings: at 1 µM
[6] = molecular target: T1, Tyrosine-protein kinase TXK (Homo sapiens) (UniProt P42681); settings: at 0.1 µM
T1 sequence (whole entry): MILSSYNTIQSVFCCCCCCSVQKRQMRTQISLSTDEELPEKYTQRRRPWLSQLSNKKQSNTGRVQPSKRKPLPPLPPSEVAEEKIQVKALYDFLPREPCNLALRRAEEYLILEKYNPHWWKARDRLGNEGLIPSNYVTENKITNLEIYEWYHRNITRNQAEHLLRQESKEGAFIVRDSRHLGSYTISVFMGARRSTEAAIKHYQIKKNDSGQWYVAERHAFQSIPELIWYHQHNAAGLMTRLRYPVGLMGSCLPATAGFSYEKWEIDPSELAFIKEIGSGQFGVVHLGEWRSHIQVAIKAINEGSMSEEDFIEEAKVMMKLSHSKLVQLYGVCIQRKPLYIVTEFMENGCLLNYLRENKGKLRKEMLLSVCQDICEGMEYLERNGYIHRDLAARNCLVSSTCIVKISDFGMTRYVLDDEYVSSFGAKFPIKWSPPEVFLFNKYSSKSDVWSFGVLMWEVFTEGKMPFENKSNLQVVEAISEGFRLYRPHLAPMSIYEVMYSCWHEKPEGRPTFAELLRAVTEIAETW

[7] = molecular target: T1, Tyrosine-protein kinase TXK (Homo sapiens); settings: at 1 µM
[8] = molecular target: Non-receptor tyrosine-protein kinase TYK2 (Homo sapiens) (UniProt P29597); settings: at 0.1 µM;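 also: each value is a mean of the inhibition readings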
[9] = molecular target: T2, Dual specificity protein kinase TTK (Homo sapiens) (UniProt P33981); settings: at 1 µM;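 also: reported figures are mean TTK inhibition at 1 µM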
T2 sequence (whole entry): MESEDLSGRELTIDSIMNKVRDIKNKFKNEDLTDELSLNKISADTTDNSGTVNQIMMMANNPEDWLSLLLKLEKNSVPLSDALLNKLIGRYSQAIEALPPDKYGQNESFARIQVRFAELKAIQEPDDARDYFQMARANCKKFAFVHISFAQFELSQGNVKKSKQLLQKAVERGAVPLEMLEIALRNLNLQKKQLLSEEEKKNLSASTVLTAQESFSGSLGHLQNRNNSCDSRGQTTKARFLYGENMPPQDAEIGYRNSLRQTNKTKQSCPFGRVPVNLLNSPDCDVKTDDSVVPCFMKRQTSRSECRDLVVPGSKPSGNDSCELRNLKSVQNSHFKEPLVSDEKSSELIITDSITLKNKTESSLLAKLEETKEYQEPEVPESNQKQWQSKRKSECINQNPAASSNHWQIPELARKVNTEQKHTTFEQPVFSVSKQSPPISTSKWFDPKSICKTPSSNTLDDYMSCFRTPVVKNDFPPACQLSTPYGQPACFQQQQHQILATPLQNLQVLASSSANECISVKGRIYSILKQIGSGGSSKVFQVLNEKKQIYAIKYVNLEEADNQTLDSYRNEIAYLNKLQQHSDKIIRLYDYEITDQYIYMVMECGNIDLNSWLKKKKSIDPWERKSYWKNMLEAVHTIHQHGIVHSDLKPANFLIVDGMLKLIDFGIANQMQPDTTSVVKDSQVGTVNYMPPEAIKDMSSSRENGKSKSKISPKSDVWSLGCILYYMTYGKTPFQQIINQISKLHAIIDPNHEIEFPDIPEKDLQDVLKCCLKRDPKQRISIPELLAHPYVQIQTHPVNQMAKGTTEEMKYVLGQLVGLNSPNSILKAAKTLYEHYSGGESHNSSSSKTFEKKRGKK

[10] = molecular target: T3, Aurora kinase A (Homo sapiens) (UniProt O14965); settings: at 0.1 µM
T3 sequence (whole entry): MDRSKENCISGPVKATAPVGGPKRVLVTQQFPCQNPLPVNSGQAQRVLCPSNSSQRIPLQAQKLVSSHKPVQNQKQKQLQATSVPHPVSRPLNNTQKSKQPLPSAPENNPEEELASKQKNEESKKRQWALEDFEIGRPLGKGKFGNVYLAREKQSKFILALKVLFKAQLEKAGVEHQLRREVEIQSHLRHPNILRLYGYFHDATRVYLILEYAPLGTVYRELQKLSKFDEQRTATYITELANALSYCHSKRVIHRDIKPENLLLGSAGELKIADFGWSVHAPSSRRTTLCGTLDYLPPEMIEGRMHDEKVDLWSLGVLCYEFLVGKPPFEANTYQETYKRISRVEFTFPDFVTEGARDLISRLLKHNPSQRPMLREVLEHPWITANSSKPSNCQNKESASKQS

[11] = molecular target: T3, Aurora kinase A (Homo sapiens); settings: at 1 µM
[12] = molecular target: Aurora kinase B (Homo sapiens) (UniProt Q96GD4); settings: at 0.1 µM
[13] = molecular target: Aurora kinase B (Homo sapiens) (UniProt Q96GD4); settings: at 1 µM
[14] = molecular target: T4, Aurora kinase C (Homo sapiens) (UniProt Q9UQB9); settings: at 0.1 µM
T4 sequence (whole entry): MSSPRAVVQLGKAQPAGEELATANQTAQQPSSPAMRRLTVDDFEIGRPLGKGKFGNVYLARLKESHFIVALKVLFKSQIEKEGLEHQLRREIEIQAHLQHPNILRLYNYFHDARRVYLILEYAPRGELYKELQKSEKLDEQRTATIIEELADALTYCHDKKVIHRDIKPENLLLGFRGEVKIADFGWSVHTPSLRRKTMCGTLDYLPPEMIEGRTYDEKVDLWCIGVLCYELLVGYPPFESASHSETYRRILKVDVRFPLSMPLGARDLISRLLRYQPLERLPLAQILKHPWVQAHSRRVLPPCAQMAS

[15] = molecular target: T4, Aurora kinase C (Homo sapiens); settings: at 1 µM
[16] = molecular target: Serine/threonine-protein kinase 10 (Homo sapiens) (UniProt O94804); settings: at 0.1 µM
[17] = molecular target: Serine/threonine-protein kinase 10 (Homo sapiens) (UniProt O94804); settings: at 1 µM
[18] = molecular target: T5, Mitogen-activated protein kinase kinase kinase kinase 2 (Homo sapiens) (UniProt Q12851); settings: at 0.1 µM
T5 sequence (whole entry): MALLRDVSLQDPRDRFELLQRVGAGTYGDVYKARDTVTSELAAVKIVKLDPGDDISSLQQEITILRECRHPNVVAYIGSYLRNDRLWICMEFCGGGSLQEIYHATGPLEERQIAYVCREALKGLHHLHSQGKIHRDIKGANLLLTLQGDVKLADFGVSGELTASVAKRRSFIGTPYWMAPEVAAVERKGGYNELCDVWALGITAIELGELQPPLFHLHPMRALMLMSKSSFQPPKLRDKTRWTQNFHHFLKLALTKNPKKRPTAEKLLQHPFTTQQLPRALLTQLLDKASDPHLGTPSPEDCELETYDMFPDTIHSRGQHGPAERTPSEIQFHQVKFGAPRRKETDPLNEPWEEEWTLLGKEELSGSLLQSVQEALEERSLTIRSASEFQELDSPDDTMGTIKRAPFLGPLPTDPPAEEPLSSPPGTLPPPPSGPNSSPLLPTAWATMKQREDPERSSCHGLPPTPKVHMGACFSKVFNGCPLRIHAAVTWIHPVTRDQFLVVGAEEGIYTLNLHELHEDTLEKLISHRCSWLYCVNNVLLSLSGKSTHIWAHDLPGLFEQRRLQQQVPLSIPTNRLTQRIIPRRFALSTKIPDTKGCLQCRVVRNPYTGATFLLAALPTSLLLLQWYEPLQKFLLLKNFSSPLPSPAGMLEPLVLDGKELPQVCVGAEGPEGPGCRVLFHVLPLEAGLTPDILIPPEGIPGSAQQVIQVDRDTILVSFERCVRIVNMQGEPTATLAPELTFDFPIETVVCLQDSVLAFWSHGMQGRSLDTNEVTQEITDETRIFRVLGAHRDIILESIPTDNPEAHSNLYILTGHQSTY

[19] = molecular target: T5, Mitogen-activated protein kinase kinase kinase kinase 2 (Homo sapiens); settings: at 1 µM
[20] = molecular target: Mitogen-activated protein kinase kinase kinase kinase 4 (Homo sapiens) (UniProt O95819); settings: at 0.1 µM
Chain of Mitogen-activated protein kinase kinase kinase kinase 4 (Homo sapiens) (O95819 2-1239 limits assumed): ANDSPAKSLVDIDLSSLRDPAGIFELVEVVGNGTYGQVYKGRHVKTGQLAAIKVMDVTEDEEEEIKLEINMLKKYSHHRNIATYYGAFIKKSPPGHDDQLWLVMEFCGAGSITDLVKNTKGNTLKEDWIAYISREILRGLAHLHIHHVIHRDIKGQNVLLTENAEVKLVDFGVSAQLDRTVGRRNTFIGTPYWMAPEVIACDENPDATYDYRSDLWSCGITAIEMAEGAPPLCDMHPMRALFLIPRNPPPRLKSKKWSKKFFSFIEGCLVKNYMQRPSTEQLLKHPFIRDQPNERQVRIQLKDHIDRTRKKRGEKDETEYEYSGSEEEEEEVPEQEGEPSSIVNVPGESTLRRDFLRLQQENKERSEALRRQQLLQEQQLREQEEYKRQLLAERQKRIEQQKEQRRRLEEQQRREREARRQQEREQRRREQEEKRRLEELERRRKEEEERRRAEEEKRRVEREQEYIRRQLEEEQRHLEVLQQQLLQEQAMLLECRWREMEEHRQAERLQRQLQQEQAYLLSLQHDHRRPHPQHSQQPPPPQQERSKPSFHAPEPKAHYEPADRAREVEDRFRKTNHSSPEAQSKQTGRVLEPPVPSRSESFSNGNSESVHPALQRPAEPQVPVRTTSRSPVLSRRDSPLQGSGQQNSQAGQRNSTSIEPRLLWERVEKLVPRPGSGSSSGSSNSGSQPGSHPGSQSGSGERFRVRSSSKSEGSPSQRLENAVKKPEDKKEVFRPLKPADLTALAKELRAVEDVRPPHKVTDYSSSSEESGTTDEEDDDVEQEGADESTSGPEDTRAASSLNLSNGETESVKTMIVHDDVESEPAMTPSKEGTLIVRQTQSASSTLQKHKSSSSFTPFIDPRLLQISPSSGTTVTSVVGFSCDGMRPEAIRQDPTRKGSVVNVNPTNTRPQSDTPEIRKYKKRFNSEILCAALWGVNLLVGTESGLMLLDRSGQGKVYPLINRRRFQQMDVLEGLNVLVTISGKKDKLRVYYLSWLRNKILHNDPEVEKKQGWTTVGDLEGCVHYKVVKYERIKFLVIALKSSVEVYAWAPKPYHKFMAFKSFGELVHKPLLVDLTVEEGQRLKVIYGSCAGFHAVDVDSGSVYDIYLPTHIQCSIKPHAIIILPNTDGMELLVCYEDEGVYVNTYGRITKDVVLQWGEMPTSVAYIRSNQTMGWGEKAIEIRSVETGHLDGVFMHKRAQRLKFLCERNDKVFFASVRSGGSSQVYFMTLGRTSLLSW

Chain of High affinity nerve growth factor receptor (Homo sapiens) (P04629 33-796 limits assumed): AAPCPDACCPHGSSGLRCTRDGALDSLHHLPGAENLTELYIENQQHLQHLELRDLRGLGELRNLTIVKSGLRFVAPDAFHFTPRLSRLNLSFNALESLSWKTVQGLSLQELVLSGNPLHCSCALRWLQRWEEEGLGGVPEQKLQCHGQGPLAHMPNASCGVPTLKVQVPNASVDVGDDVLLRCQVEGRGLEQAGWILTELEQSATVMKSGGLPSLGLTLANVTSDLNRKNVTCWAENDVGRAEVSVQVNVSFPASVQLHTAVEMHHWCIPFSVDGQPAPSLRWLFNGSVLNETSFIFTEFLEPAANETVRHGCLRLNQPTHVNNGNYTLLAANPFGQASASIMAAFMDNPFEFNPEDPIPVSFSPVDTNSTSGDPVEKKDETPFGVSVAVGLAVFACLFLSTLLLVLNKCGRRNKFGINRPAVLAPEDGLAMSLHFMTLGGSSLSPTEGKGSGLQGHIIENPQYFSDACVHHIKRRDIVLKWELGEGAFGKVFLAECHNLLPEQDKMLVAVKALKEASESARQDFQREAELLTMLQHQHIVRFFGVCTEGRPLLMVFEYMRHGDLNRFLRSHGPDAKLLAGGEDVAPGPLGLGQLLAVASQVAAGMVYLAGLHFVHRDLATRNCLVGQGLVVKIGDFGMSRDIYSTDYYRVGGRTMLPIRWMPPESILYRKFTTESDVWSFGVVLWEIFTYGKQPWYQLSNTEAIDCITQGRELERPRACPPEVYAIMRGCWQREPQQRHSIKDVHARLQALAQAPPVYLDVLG
Chain of Serine/threonine-protein kinase 10 (Homo sapiens) (O94804 whole entry, looked up): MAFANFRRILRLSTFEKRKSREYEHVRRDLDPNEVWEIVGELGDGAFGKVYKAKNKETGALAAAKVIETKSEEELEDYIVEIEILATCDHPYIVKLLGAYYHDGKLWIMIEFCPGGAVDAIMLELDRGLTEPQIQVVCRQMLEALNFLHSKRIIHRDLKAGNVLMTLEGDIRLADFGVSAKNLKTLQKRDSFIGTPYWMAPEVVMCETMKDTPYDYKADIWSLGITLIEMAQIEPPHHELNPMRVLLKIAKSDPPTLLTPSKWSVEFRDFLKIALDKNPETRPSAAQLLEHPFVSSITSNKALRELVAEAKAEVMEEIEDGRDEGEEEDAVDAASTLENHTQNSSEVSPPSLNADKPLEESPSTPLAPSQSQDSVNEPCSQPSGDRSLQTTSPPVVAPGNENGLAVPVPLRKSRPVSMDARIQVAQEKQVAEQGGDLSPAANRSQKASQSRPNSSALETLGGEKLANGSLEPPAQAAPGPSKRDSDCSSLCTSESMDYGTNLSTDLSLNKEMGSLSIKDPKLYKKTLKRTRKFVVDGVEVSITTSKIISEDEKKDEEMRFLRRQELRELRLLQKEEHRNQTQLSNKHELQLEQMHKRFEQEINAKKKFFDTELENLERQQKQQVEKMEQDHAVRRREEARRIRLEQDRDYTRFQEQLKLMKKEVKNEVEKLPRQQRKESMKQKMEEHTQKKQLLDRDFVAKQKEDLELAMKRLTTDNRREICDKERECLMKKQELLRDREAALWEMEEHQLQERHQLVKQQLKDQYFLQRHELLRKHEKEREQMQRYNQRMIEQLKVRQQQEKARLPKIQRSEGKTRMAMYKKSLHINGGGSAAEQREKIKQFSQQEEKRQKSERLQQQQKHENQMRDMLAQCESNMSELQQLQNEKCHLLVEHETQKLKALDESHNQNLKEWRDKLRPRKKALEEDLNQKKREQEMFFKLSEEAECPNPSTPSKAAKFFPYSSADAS
Chain of BDNF/NT-3 growth factors receptor (Homo sapiens) (Q16620 32-822 limits assumed): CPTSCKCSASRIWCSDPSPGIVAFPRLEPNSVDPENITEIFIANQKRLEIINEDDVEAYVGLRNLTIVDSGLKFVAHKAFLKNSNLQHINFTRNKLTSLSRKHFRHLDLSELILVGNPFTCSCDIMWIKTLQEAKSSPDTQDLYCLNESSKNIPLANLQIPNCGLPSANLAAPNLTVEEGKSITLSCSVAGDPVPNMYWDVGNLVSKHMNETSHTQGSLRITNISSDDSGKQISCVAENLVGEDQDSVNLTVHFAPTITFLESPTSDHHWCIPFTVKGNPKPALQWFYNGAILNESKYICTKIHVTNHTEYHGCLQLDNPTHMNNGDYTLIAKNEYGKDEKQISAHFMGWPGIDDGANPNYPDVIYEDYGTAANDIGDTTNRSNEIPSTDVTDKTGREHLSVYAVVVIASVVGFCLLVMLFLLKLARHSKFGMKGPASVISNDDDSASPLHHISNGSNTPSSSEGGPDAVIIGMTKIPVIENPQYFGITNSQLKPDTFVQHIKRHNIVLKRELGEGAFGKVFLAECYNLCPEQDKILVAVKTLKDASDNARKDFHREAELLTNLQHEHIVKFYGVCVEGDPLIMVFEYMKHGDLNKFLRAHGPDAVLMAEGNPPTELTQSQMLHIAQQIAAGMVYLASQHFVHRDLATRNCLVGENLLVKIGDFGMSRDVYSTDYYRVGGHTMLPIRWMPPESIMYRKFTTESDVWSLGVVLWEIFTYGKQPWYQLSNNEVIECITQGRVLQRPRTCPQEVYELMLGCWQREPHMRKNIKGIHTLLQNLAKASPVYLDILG
Chain of Non-receptor tyrosine-protein kinase TYK2 (Homo sapiens) (P29597 whole entry): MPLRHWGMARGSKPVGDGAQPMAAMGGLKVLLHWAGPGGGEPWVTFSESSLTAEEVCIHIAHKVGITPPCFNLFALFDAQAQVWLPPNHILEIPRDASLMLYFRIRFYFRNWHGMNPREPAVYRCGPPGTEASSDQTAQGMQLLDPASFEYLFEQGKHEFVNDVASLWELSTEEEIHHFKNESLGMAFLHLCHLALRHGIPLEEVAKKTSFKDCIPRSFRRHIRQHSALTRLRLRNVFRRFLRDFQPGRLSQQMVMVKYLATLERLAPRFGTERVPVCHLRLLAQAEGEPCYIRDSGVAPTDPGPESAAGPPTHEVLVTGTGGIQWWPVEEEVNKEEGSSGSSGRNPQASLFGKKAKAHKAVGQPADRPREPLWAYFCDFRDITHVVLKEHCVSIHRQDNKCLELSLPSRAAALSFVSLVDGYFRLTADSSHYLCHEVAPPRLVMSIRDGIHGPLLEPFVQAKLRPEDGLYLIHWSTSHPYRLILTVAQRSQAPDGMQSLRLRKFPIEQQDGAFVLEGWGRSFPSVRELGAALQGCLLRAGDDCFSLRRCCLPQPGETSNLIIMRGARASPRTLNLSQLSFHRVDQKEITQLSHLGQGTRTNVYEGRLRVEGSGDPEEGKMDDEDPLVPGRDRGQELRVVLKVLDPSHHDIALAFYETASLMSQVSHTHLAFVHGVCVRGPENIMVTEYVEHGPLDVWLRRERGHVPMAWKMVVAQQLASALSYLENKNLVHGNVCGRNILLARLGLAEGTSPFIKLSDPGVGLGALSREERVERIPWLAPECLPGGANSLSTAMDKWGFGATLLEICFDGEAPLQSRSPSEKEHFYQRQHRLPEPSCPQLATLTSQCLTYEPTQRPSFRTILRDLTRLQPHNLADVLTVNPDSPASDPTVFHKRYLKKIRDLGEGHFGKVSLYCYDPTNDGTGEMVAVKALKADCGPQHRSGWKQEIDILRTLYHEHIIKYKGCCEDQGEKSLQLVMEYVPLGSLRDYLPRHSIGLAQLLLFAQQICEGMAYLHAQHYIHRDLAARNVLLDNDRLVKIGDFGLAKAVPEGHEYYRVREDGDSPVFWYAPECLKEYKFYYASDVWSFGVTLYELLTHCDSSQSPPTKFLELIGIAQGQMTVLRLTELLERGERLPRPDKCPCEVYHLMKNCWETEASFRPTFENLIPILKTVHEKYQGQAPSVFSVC

Compound	inhibition [1] [%]	inhibition [2] [%]	inhibition [3] [%]	inhibition [4] [%]	inhibition [5] [%]	inhibition [6] [%]	inhibition [7] [%]	inhibition [8] [%]	inhibition [9] [%]	inhibition [10] [%]	inhibition [11] [%]	inhibition [12] [%]	inhibition [13] [%]	inhibition [14] [%]	inhibition [15] [%]	inhibition [16] [%]	inhibition [17] [%]	inhibition [18] [%]	inhibition [19] [%]	inhibition [20] [%]
CCS(=O)(=O)c1ccc(OC)c(Nc2nccc(N(C)c3ccc4c(C)n[nH]c4c3)n2)c1	11.7	5.19	14.1	4.34	17.5	1.6	26.2	-6.13	11.9	4.98	6.77	3.25	7.33	6.61	28.2	43.4	83	0.17	12.7	4.51
FC(F)(F)c1ccc(-c2nn3ncccc3c2-c2ccnc(Nc3ccc4c(c3)OCCO4)n2)cc1	0.14	1.21	3.15	1.88	4.32	6.36	4.7	3.04	2.98	-2.66	29.2	7.15	11.2	4.98	12.1	10.5	30.1	6.41	6.88	3.6
Cc1nc(-c2ccccc2)n2nc(NCCCN3CCOCC3)ncc12	5.06	1.8	3.5	2.73	2.25	4.46	3.59	-3.48	5.84	3.52	5.63	1.82	8.37	1.43	12.1	4.62	7.49	2.45	2.48	1.62
Nc1nccc(-c2c(-c3ccc(F)cc3)ncn2CCCN2CCOCC2)n1	2.15	1.18	6.6	0.23	4.59	3	3.47	-3.95	6.61	3.86	8.99	2.68	4.99	0.25	-2.92	3.38	7.74	2.02	-0.39	3.81
COc1cc2ncnc(Nc3ccc4c(cnn4Cc4ccccc4)c3)c2cc1OC	2.18	2.13	3.38	1.5	2.59	0.73	4.56	-1.09	13.2	1.22	7.82	3.48	15	1.9	23.7	0.29	14.2	1.57	1.51	8.32
Oc1cccc(-c2nc(-c3ccccc3)[nH]c2-c2ccncc2)c1	5.31	3.82	5.72	4.99	7.3	3.28	13.8	-1.97	12.4	2.96	4.61	3.38	8.4	2.05	-2.07	4.37	16.6	0.57	4.27	4.05
O=S(=O)(CCOCc1ccc(-c2ccc3ncnc(Nc4ccc(OCc5cccc(F)c5)c(Cl)c4)c3c2)o1)c1ccccc1	3.9	2.42	2.72	0.35	0.31	-0.26	2.63	-3.63	11	1.6	2.01	2.69	7.69	-0.03	5.99	2.38	5.21	0.66	3.12	6.19
CCOc1nccc2c1nc(-c1nonc1N)n2CC	3.61	-0.99	5.51	1.31	5.16	4.89	5.69	-0.93	6.96	0.6	8.92	5.61	8.46	2.28	-5.69	11.5	19.9	5.01	10.6	3.98
Cc1cc(O)cc(C)c1/C=C/c1cncc(C(=O)N(C)C)c1	2.43	1.59	0.08	2.73	1.59	2.92	3.74	-1.5	4.52	2.58	13.3	7.28	14.7	3.08	2.63	3.87	7.88	2.39	6.67	6.12
CCS(=O)(=O)c1ccc(OC)c(Nc2ncc(-c3cccc(OC)c3)o2)c1	30.9	7.72	43.5	11.7	49.3	14.5	53.4	-5.06	7.02	4.52	34.5	2.15	5.4	1.61	14.6	4.31	8.64	1.39	6.14	4.46
CN(C)c1cc2c(Nc3ccc4c(cnn4Cc4ccccc4)c3)ncnc2cn1	1.97	1.16	0.6	2.13	1.66	3.19	4.31	-2.71	6.41	-1.73	12.8	-0.85	8.49	2.76	27.6	6.27	13.9	0.85	0.49	2.93
COc1cc(/C=N/Nc2ncnc3c2cnn3C(C)C)ccc1O	8.39	4.28	31.4	3.32	29.1	3.5	14.1	0.13	2.81	3.73	37.7	3.34	15.5	1.77	13.8	3	21.7	2.5	9.5	7.32
COc1ccc(-c2nn3ncccc3c2-c2ccnc(Nc3cccc(C(F)(F)F)c3)n2)cc1	3.94	1.95	3.32	2.64	1.56	0.17	3.03	0.38	6.51	2.9	5.62	1.05	5.57	1.98	5.91	6.76	12.3	2.11	1.6	3.02
